Results: PubChem BioAssay AID2496 (Sanford-Burnham Center for Chemical Genomics, 2010)
Active and inactive are the calls of the source. Cut-off read from the data, not from the text of the source: active = IC50 below about 40 µM; inactive = the rest.

Experiment: HTRF spectral interference by compounds, SAR follow-up, artefact control, biochemical, fluorescence ratio (AID 2496)
Conditions: HTRF spectral interference counter-screen

| SMILES | IC50 |
| --- | --- |
| CNc1nc(-c2ccccc2)[n+](-c2ccc(C)cc2)s1 | > 50 µM (inactive) |
| O=C(COC(=O)c1c2c(nc3ccccc13)/C(=C/c1ccco1)CC2)NC1CCCC1 | 4.42 µM (active) |
| COc1ccc(NC(=O)c2cc(-c3ccco3)nc3ccccc23)cc1S(=O)(=O)N1CCOCC1 | 37.2 µM (active) |
| CCNC(=O)COC(=O)c1cc(-c2ccco2)nc2ccccc12 | > 50 µM (inactive) |
| CCN(CC)CCNC(=O)c1cc(-c2ccco2)nc2ccccc12 | 19.8 µM (active) |
| Cc1ccc(/C=C/C(=O)NCc2ccc(S(N)(=O)=O)cc2)o1 | > 50 µM (inactive) |
| CCN(CC)C(=O)COC(=O)c1cc(-c2ccco2)nc2ccccc12 | 16.4 µM (active) |
| CCOC(=O)N1CCN(C(=O)c2ccc3nc(-c4ccco4)c(-c4ccco4)nc3c2)CC1 | 6.55 µM (active) |
| Cc1ccc(/C=C/C(=O)N2CCN(c3ncccn3)CC2)o1 | > 50 µM (inactive) |
| CC(/C=C/c1ccco1)=NNC(=O)c1cc(C)[nH]n1 | > 50 µM (inactive) |
| CC(/C=C/c1ccco1)=NNC(=O)c1cccnc1 | > 50 µM (inactive) |
| CN(CCC#N)C(=O)COC(=O)c1c2c(nc3ccccc13)/C(=C/c1ccco1)CC2 | 8.9 µM (active) |
| COc1ccc(CCNC(=O)c2cc(-c3ccco3)nc3ccccc23)cc1 | 15 µM (active) |
| O=C(Nc1ccc2nc(-c3ccco3)c(-c3ccco3)nc2c1)N1CCOCC1 | 7.32 µM (active) |
| O=C(NN=Cc1ccc(F)cc1)c1cc(-c2ccco2)nc2ccccc12 | > 50 µM (inactive) |
| CCCc1ccc(/C=C2\C(=O)c3ccccc3C(O)=C2C(=O)OCC)cc1 | > 50 µM (inactive) |
| CCOC(=O)c1sc2nc(-c3ccco3)c3c(c2c1N)CC(C)(C)OC3 | > 50 µM (inactive) |
| O=C(CSc1ccc(Cl)cc1)Nc1cccc(-c2nc3ccccc3[nH]2)c1 | 12.8 µM (active) |
| Nc1c(C(=O)NC2CC2)sc2nc3c(c(-c4ccco4)c12)CC/C3=C/c1ccco1 | 2.98 µM (active) |
| CC(=O)NS(=O)(=O)c1ccc(NC(=O)/C=C/c2ccc(C)o2)cc1 | > 50 µM (inactive) |
| Nc1ncnc2oc(-c3ccco3)c(-c3ccco3)c12 | > 50 µM (inactive) |
| O=C(NC1CCCC1)c1ccc2nc(-c3ccco3)c(-c3ccco3)nc2c1 | > 50 µM (inactive) |
| Cc1ccc(S(=O)(=O)N(C)C)cc1NC(=O)c1cc(-c2ccco2)nc2ccccc12 | > 50 µM (inactive) |
| CN(C(=O)COC(=O)c1cc(-c2ccco2)nc2ccccc12)C1CCS(=O)(=O)C1 (configuration not stated) | 26.6 µM (active) |
| CCCCc1ccc(/C=C2\C(=O)c3ccccc3C(O)=C2C(=O)OCC)cc1 | 4.14 µM (active) |
| CC(=O)Oc1ccc(N2C(=O)C3C(C2=O)C2(C)C=CC3(C)O2)cc1 (configuration not stated) | 2.86 µM (active) |
| Nc1ccc(-c2nc3c(Cl)c(N)ccc3[nH]2)cc1 | 5.59 µM (active) |
